From PubChem BioAssay AID720567 (Broad Institute, 2013) come the findings set out here.

Potency and affinity values are given separately. A number with no mark means an inactive call. No rule for the calls is given here.

A short description of this test: HEK293 cell cytotoxicity, dose response, cytotoxicity control, dry powder samples (AID 720567). The conditions noted are these: plate reader; series mostly up to 15 µM; activity change, negative = cytotoxicity: at the top concentration.
Consider `CC(=O)N[C@H]1[C@@H](O[C@@H]2OC(C[C@@H](O)C3O[C@@H](n4ccc(=O)[nH]c4=O)[C@H](O)[C@@H]3O)[C@H](O)[C@H](O)[C@H]2NC(=O)/C=C/CCCCCCCCCCC(C)C)O[C@H](CO)[C@@H](O)[C@@H]1O` (stereo partly drawn), for which the “activity change, negative = cytotoxicity” value is 67.2% [at 3.8 µM].
To `c1ccc(CSc2nnc(-c3ccccc3)o2)cc1` belongs 9.89%; to `COc1ccc(CSc2nnc(-c3ccccc3)o2)cc1`, 49.6%.
